IL2 activator = activators of IL-2; actives 0.065% (n = 360,000); IL-2 activation reporter assay, cell-based qHTS; stimulated with anti-CD3/CD4/CD28 beads; in transgenic mouse T cells; activation, % (series mostly up to about 46 µM); in the data active = activation above about 50%; inconclusive = mostly about 30% to 49%; note: 0% is about no effect
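Unstimulated transgenic mouse T cells, 750 per well, received compound and, after 60 minutes, anti-CD3/anti-CD4 bead plus anti-CD28 stimulation. EGFP and DsRed were quantified after 18 hours.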
gsp ag = agonists of gsp mutant (McCune-Albright syndrome) | gsp mutant cells, cAMP HTRF, 30 min | Potency, µM (titrated, usually from 76.9 µM), for the others: at the top dose activation (cAMP increase), most hits filed as activators | actives 0.13% (n = 340,000) | AID 624287; active = well fitted activation curve with a large enough effect; inconclusive = small, poorly fitted or top-dose-only effect, or another doubt; inactive = no such curve, though single readings can be large or run the other way; cell line not stated here;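 note: phosphodiesterase inhibitor Ro 20-1724 added with compounds to block cAMP breakdown; potency is the fitted concentration of half-maximal effect; nearly all actives have a fitted effect of over 60% in size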
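Cells stably selected in G418 were plated at 2000/well, grown 16-24 hr, then given compounds in DMSO with the PDE inhibitor […] (300 uM solution added) for 30 min at 37C; cAMP was read by HTRF.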
BRCA1 expr act = activators of BRCA1 expression; MCF7-BRCA1-FFLuc reporter, luminescence, 48 h; response scale: scaled: vehicle 0%, 10 µM genistein 100%; Potency, µM (titrated, usually from 46.1 µM), for the others: top-dose activation, actives largely listed as activators; actives 1.1% (n = 380,000); AID 624202; note: potency is the fitted concentration of half-maximal effect; nearly all actives have a fitted effect of over 80% in size
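Compounds are tested at multiple concentrations on MCF7 BRCA1-luciferase reporter cells seeded at 2000 per well; after 48 h, a single luminescence end-point is taken and curves fitted to the normalized data.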
IDH1 R132H inh = blocks human mutant IDH1 R132H enzyme. O75874. IDH1-R132H enzyme, NADPH consumption, diaphorase/resazurin fluorescence. Potency, µM (doses to about 76.6 µM), for the others: top-dose activity change, negative = inhibition, usual class: inhibitors. actives 0.093% (n = 390,000). AID 602179; note: potency is the fitted concentration of half-maximal effect; % is set by controls: 0 for no effect and ±100 for the full control effect; nearly all actives have a fitted effect of over 65% in size
Target sequence (O75874 whole entry R132H, stated change not applied): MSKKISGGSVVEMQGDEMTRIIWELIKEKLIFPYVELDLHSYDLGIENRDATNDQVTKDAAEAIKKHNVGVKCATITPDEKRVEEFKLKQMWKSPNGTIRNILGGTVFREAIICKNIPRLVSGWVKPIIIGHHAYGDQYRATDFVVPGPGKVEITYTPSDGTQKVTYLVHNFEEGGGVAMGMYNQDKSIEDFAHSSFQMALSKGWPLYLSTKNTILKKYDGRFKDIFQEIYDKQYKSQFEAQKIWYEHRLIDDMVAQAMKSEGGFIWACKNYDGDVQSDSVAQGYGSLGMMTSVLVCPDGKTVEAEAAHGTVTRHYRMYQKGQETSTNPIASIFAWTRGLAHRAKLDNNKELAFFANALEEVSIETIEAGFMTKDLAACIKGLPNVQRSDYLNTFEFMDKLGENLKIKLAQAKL
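IDH1-R132H (0.5 ug/mL dispensed) in pH 7.5 Tris buffer was preincubated 30 min with compound, then given a substrate mix of 0.016 mM NADPH and 2 mM alpha-KG for 80 min at room temperature; remaining NADPH was read by diaphorase/resazurin fluorescence.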
gsp antag = antagonists of gsp mutant (McCune-Albright syndrome). gsp-mutant cells, cAMP HTRF, 30 min. Potency, µM (titrated, usually from 76.9 µM), inactives show at the top dose activity change, negative = inhibition, usual class: inhibitors. actives 0.4% (n = 340,000). AID 624288; calls by dose curve; cell line not stated here;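 note: intracellular cAMP measured with PDE inhibitor Ro 20-1724 present during compound exposure; potency is the fitted concentration of half-maximal effect; % is set by controls: 0 for no effect and ±100 for the full control effect; nearly all actives have a fitted effect of over 65% in size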
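Cells, 2000/well, grown 16–24 h in DMEM 10% FBS with 0.5 mg/ml G418, then compounds plus […] (300 uM addition stock), 30 min at 37C. cAMP read by HTRF (cAMP-d2 and anti-cAMP antibody-K in lysis buffer) after 30 min RT.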
* = called active by the depositor; u = inconclusive; x = no result shown; + = active, no number; [ ] = remark or other dose. A selection: hits, their analogues and other compounds. The true share with any hit is near 1.5%. Unless noted, calls come from the whole dose curve; as a rule, active = well fitted curve in the direction sought with a large enough effect; inconclusive = small, poorly fitted or top-dose-only effect, or another doubt; inactive = no such curve, though single readings can be large; an effect the other way counts as inactive or inconclusive.

SMILES | IL2 activator | gsp ag | BRCA1 expr act | IDH1 R132H inh | gsp antag
O=C(Nc1ccc(C(=O)O)cc1)/C(=C\c1ccc2c(c1)OCO2)NC(=O)c1ccc(Br)o1 | 0.6 | 4.1%[15.4 µM] | -6.0% | -0.8% | x
O=C(Nc1nc(-c2cc(F)ccc2F)cs1)c1cccc(N2C(=O)CCC2=O)c1 | -6.1 | -6.5% | -18.7% | 7.6% | 39.8µM*
COC(=O)C/C=C/N(Cc1ccccc1OC)S(=O)(=O)CCl | -0.1 | x | -3.5% | 6.6% | 1.4%
O=C(Nc1ccc2oc(-c3ccccc3Cl)nc2c1)c1ncn[nH]1 | -0.5 | -5.3% | u | -0.8% | -9.0%
Cc1ccc(-c2c(C(=O)N3CCN(c4cccc(C)c4C)CC3)oc(=O)c3ccccc23)cc1 | x | x | -8.5% | -7.6% | x
CSc1ncc(-c2ccc(Cl)cc2)[nH]1 | -1.8 | 10.6%[15.4 µM] | 10µM* | -1.4% | -2.5%
CCN(CC)c1ccc(C(=O)Nc2ccccc2)cc1[N+](=O)[O-] | 1.6 | -2.3%[15.4 µM] | 10µM* | 20.7% | x
Cn1c(SCC(=O)NCc2ccco2)nnc1-c1ccc(NC(=O)c2ccccc2)cc1 | x | x | 19.7% | x | x
CCOC(=O)Cc1csc(NC(=O)c2ccc(C)o2)n1 | -0.9 | 5.7% | 53.7% | -6.2% | 3.3%
Cc1ccc(NC(=O)c2ccc3snnc3c2)cc1 | 0.0 | 8.6% | 54.6% | 2.5% | -3.1%
COc1ccc(OCc2cc(C(=O)N3CCCCCC3)no2)c(Cl)c1 | -4.3 | -12.4% | u | 5.7% | 3.0%
Cc1cccc(N2CCN(C(=O)Cn3nc(C)c4sc5ccccc5c4c3=O)CC2)c1C | x | x | x | -0.5% | x
COc1ccc2nc(/N=C(\N)NC(=O)C(C)(C)C)nc(C)c2c1 | -0.2 | 9.5% | 11.2µM* | 1.5% | 1.0%
O=C1NC[C@H](CC2CCCCC2)N(CCc2cccc3ccccc23)C1=O | -0.3 | x | -6.8% | x | x
O=C(O)CN1C(=O)/C(=C/C=C/c2ccccc2)SC1=S | -0.6 | -7.0% | 102.5% | -2.2% | u
COc1ccc(NC(=O)CC2CC3CCC2C3)cn1 (configuration not stated) | -2.9 | -34.2% | 12.6µM* | 0.0% | 2.3%
Cc1ccc(C(=O)Nn2cnc3ccccc3c2=O)cc1C | 2.8 | 26.8% | 8.91µM* | 7.1% | 3.5%
COc1c(N)c2c(c([N+](=O)[O-])c1OC)C(=O)OC2 | -0.8 | 0.4%[15.4 µM] | -3.8% | -0.3% | -7.2%
COC(=O)C1=C(C)NC(=O)/C1=C\c1cc(C)n(-c2cc(C)cc(C)c2)c1C | 0.1 | -16.9% | -28.1% | 6.6% | -16.3%
N#CC(C#N)=Cc1c[nH]c(=O)c(C#N)c1Nc1ccccc1 | -0.7 | u | -23.3% | -17.0% | 3.4%
OC[C@@H]1CN(Cc2ccc(-c3ccccc3)cc2)C[C@H](n2cnc3c(N4CCOCC4)ncnc32)O1 | -0.5 | x | -33.5% | x | x
COc1ccc(Nc2nnc(SCC(=O)N(CC(C)C)C3CCS(=O)(=O)C3)s2)cc1 (configuration not stated) | 0.5 | -4.1% | 7.08µM* | 8.6% | x
O=C(NCc1csc(-c2ccccc2)n1)c1ccco1 | 0.1 | 14.0% | 10µM* | 0.9% | -4.6%
Cc1cc(N/N=C/c2ccccc2)nc(N)n1 | -2.4 | -12.9% | 12.6µM* | 14.0% | 7.6%
CN(c1ccccc1)c1nc2ccsc2c(=O)s1 | -0.1 | 1.6% | 10µM* | 5.6% | -6.9%
SMILES | IL2 activator | gsp ag | BRCA1 expr act | IDH1 R132H inh | gsp antag
O=C1C(=O)N(Cc2cccnc2)C(c2ccc(Br)cc2)/C1=C(\O)c1ccc2c(c1)OCCO2 (configuration not stated) | -2.4 | 8.91µM* | 0.0% | -9.2% | 11.7%
CN(C)c1ccc(/C=C/c2nc3ccccc3s2)c(Cl)c1 | x | x | -66.1% | x | x
CC1(C)Nc2ccccc2C(=O)N1c1ccc(Br)cc1 | -0.7 | 22.9%[15.4 µM] | u | 2.2% | -17.8%
FC(F)(F)c1cc(Cc2nc3ccccc3n2C(CCc2ccccc2)c2nc3ccccc3[nH]2)cc(C(F)(F)F)c1 (configuration not stated) | -0.2 | x | x | x | x
O=C(NCc1ccccn1)c1ccc([N+](=O)[O-])cc1 | 2.5 | 13.1% | -2.1% | 2.0% | 9.7%
CCOc1ccc(/C(O)=C2/C(=O)C(=O)N(CCCN3CCOCC3)C2c2ccc(C)cc2)cc1C (configuration not stated) | 0.4 | 39.1% | -24.1% | -3.4% | 11.2µM*
O=C(C1=C(O)C(=O)N(CCCN2CCOCC2)C1c1ccc(Cl)cc1)c1cc2ccccc2o1 (configuration not stated) | -0.2 | 11.2µM* | -7.1% | -10.5% | 20.2%
O=C(c1nc2ccccn2c1CN1CCCC(O)C1)N1CCN(C2CCCCC2)CC1 (configuration not stated) | -1.2 | 5.8% | -2.0% | -9.3% | 6.4%
O=C(COc1ccc2c(c1)OCO2)Nc1nccs1 | -4.4 | 17.2%[15.4 µM] | 3.16µM* | -1.0% | 3.1%
COc1ccc(N(C(=O)Cn2nnc3ccccc32)C(C(=O)NCc2ccco2)c2ccncc2)cc1 (configuration not stated) | 1.1 | -1.7% | 1.1% | 2.1% | -6.5%
Nc1c(N(Cc2ccco2)C(=O)COc2ccccc2)c(=O)[nH]c(=O)n1Cc1ccccc1 | 2.1 | -35.8% | -19.3% | 7.7% | 0.4%
CCC(=O)c1ccc(OCC(O)Cn2c(C)nc3ccccc32)cc1 (configuration not stated) | -1.0 | 28.2µM* | -13.1% | 8.6% | -38.7%
COC(=O)c1ccccc1NC(=O)c1sc(Cl)nc1C | -2.3 | 17.8% | -33.4% | 3.2% | -1.0%
CCc1ccc(CNC(=O)CCCn2nc(C)n3ccnc3c2=O)cc1 | 0.4 | 15.8µM* | 19.3% | 8.2% | 6.5%
CN(C)c1ncccc1-c1nc2ccccc2s1 | -0.5 | 7.9%[15.4 µM] | 36.5% | 3.1% | -12.6%
COC(=O)c1ccc(/C=N/NC(=O)c2cccc(F)c2)cc1 | -0.7 | -37.8% | 10µM* | -1.8% | 5.3%
Fc1cccc(/C=N/Nc2nc3ccccc3[nH]2)c1 | -0.9 | -101.4% | 4.47µM* | 1.7% | -12.8%
COc1ccc(CCNc2oc(Cc3cccc4ccccc34)nc2C#N)cc1OC | -0.5 | -17.6% | -65.9% | 3.4% | u
CCN(CC)C(=O)CSc1ncnc2sc(-c3ccccc3)cc12 | -2.3 | 6.1% | 8.8%[1.84 µM] | 7.9% | 39.8µM*
Cc1cccc(N/C=C/c2onc(C)c2[N+](=O)[O-])c1 | -0.4 | -18.2% | 2.51µM* | 10.0% | 4.2%
CC(=O)Nc1nc(COc2ccccc2)cs1 | -2.3 | u | 10µM* | -2.2% | -5.8%
Oc1ccc(/C=C/c2cc(O)cc(O)c2)cc1 | -0.3 | x | 12.6µM* | 0.7% | -5.8%
N/C(=N\OC(=O)CSc1ccccc1)c1ccc([N+](=O)[O-])cc1 | 0.0 | -5.6% | 11.2µM* | 7.5% | 12.0%
Cc1nn(S(=O)(=O)c2cccs2)c(C)c1Sc1ccc([N+](=O)[O-])cc1 | -1.5 | -4.1% | -50.3% | 8.3% | 25.1µM*
Cc1ccc(OCc2ccc(C(=O)Nc3nccs3)o2)cc1 | -1.1 | -13.5% | 99.0% | -2.1% | 9.8%
Nc1c(N=Nc2ccc([N+](=O)[O-])cc2)c(S(=O)(=O)O)cc2cc(S(=O)(=O)O)c(/C=C/c3ccccc3)c(O)c12 | x | x | -18.0% | x | x
CCCCC(=O)N(C)c1c(CC)nc2c(OCc3ccc(C(F)(F)F)cc3)cccn12 | -0.5 | x | -23.5% | x | x
COc1ccc(C(=O)Nc2cc(C(=O)O)cc(C(=O)O)c2)cc1Cl | 0.1 | -3.6% | -7.1% | 0.6% | 9.7%

Source: PubChem BioAssay
